Source: PubChem BioAssay (National Center for Advancing Translational Sciences (NCATS))
Shown are actives, neighbours in structure and some others; about 11% of the full set was active somewhere.
PNC inhibitor: perinucleolar compartment assembly inhibition; activity change (PNC), negative = inhibition, % at 10 µM; PC3M PTB-GFP, PNC prevalence imaging, 16 h; active compounds read low; actives 3.1% (n = 140,000);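 active means readout at or below -70, meaning at least 70% loss of cells showing the perinucleolar compartment, a nuclear body marking cancer cells; inconclusive means readout between -30 and a set limit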;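 further: plate controls were DMSO wells for no effect and camptothecin positive control wells for full effect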
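Compounds are pinned in duplicate onto adhered PC3M cells stably expressing GFP-tagged PTB and incubated 16 h at 37 C. Cells are then fixed, nuclei stained with Hoechst, and PNC-positive cells counted.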
HPGD block: HPGD (human) dehydrogenase inhibition; Potency, µM, for inactives: at the top dose activity change, negative = inhibition, most hits filed as inhibitors; purified HPGD, NADH fluorescence kinetic, PGE2 substrate; actives 4.3% (n = 150,000); P15428; active means well fitted inhibition curve with a large enough effect, not every such curve was filed as active; inconclusive means small, poorly fitted or top-dose-only effect, or another doubt; inactive means no such curve, though single readings can be large or run the other way; further: potency means the concentration at half of the fitted maximal effect; on the % scale 0 is the no-effect control and ±100 the full control effect
Target sequence (P15428 whole entry, looked up): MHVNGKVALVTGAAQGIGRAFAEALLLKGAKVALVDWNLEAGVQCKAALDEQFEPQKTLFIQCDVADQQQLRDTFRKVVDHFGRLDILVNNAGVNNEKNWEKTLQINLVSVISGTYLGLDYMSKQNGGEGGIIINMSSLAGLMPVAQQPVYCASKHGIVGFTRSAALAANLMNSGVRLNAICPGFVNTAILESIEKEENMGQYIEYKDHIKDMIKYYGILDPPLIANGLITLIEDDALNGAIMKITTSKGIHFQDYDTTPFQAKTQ
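NADH formation kinetics: reaction with 30 uM PGE2 and 1 mM NAD+ (final), 20 nM enzyme, Tris-HCl pH 8 with Tween 20, after 15 min compound preincubation at room temperature. Fluorescence change, last versus first of five reads.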
CBFb-RUNX1 inh: blocks binding between human CBF-beta and RUNX1 | 230,000 tested, under 10 active | Q01196+Q13951 | AlphaScreen CBFb-His/RUNX1-biotin binding, biochemical | Potency, µM (top dose mostly 59.8 µM), inactives show at the highest dose activity, negative = inhibition, most hits filed as inhibitors; further: % of control where 0% means no effect
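CBF-beta (His) and RUNX1 (biotin), 30 nM each; 20 min preassociation; + compound, 15 min; + beads 50 ng each (Ni, streptavidin), 90 min; RT; AlphaScreen read.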
HTT aggregate: inhibitors of mutant huntingtin aggregate formation in PC12 cells; PC12 HttQ103-GFP aggregates, Acumen cytometry, 40 h; Potency, µM (doses to about 46.1 µM), for inactives: at the highest dose activity change, negative = inhibition, hits mostly inhibitors; actives 1.1% (n = 220,000); AID 1688; further: potency means the concentration at half of the fitted maximal effect; on the % scale 0 is the no-effect control and ±100 the full control effect; nearly all actives have a fitted effect of over 60% in size
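Read-out: GFP aggregate count by laser scanning cytometer (488 nm excitation, 500-530 nm emission, 1–25 µm objects >6 SD above background). Cells: PC12, inducible HTTex1-Q103-GFP, 100 nM tebufenozide; compounds titrated.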
HTT cytoprotect: protects HTT-Q103 PC12 cells, measured by ATP | PC12 HTT-Q103 induced, cytoprotection, ATP luminescence, 40 h | actives 0.14% (n = 230,000) | AID 1471 | Potency, µM (series often up to 56.4 µM), inactives show cytoprotection (ATP increase), most hits filed as activators; further: potency means the concentration at half of the fitted maximal effect; % of control where 0% means no effect; nearly all actives have a fitted effect of over 45% in size
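Readout: ATPlite luminescence (ATP level). Model: stable PC12, inducible Htt exon1 Q103-GFP. Inducer: tebufenozide, 100 nM final. Compounds: dose series. No G418 in medium.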
ALDH1A1 block: ALDH1A1 (human) enzyme inhibition; P00352; AID 1030; Purified ALDH1A1, NADH fluorescence, propionaldehyde substrate; actives 7.3% (n = 220,000); Potency, µM (doses to about 75.3 µM), without a hit: top-dose activity, negative = inhibition, hits mostly inhibitors; active means well fitted inhibition curve with a large enough effect, not every such curve was filed as active; inconclusive means small, poorly fitted or top-dose-only effect, or another doubt; inactive means no such curve, though single readings can be large or run the other way;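 further: potency means the concentration at half of the fitted maximal effect; plate controls were no enzyme wells and a reference inhibitor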
* marks the source's active call; other numbers are inactive results; ? = inconclusive; / = no result shown; ! = not confirmed by another sample; [ ] = another dose, or the depositor's remark. Unless noted, the call rests on the fitted dose curve; in most records, active means well fitted curve in the direction sought with a large enough effect; inconclusive means small, poorly fitted or top-dose-only effect, or another doubt; inactive means no such curve, though single readings can be large; an effect the other way counts as inactive or inconclusive.

SMILES	PNC inhibitor	HPGD block	CBFb-RUNX1 inh	HTT aggregate	HTT cytoprotect	ALDH1A1 block
CC1CCCC(C)N1C(=O)c1cc(-c2cccs2)on1 (configuration not stated)	1.2	14.1µM*	0.7%	-11.7%	-13.0%[10 µM]	-2.5%
CCSc1nc2ccccc2n1C(=O)/C=C\c1ccc(OC)c(OC)c1	42.5	-9.6%	2.1%	?	-0.5%	10.5%
Cc1cccc(NC(=O)CSc2nnc(NC(=O)CN3CCCCC3)s2)c1	-23.8	-11.4%	-0.3%	13.6%	7.3%[10 µM]	18.7%
O=C(O)CN1CCCCCC1=O	/	/	4.2%	8.2%	-2.6%	3.9%
COc1ccc2[nH]cc(CCNC(C)=O)c2c1	/	?	12.4%[21.7 µM]	9.9%	-16.0%[1.9 µM]	-2.3%
C[C@@H](O)[C@@H]1C(=O)N2C(C(=O)O)=C([C@H]3CCCO3)S[C@H]12	/	/	/	14.0%	18.7%	/
CSc1nc2nc3c(cc2c(=O)n1-c1ccccc1C)CCCC3	/	/	5.1%	-0.4%[9.22 µM]	16.5%[10 µM]	/
CC(C)C(=O)Nc1ccc(S(=O)(=O)Nc2ccccn2)cc1	/	/	4.7%	2.8%	-15.7%	?
Cc1ccc(SCC(=O)N2c3ccccc3Sc3ccccc32)cc1	13.4	-21.8%	29.1%	15.8µM*	-35.6%	3.55µM*
S=C(Nc1ccccc1)N1CCN(Cc2ccccc2)CC1	/	/	7.9%	-7.6%[9.22 µM]	8.0%[10 µM]	/
CCOc1ccc(CC(=O)NNC(=S)Nc2ccccc2)cc1Br	65.3	-14.6%	-1.6%	9.0%	-1.7%	31.6µM*
CCOc1ccc2nc(SC3CC(=O)N(c4cccc(OC)c4)C3=O)sc2c1 (configuration not stated)	?	-16.1%	-6.2%	?	13.0%[10 µM]	20µM*
COc1ccc(CC(=O)NNC(=S)Nc2ccc(Br)cc2)cc1	11.2	-18.9%	-8.2%	-9.7%	1.1%[10 µM]	17.8µM*
O=C(c1nnsc1S(=O)(=O)c1ccc(Cl)cc1)N1CCOCC1	/	/	1.2%	12.6µM*	-161.4%	2.82µM*
COC(=O)CCCNC(=O)c1ccc2[nH]c(C)c(C)c2c1	/	/	-0.4%	1.26µM*	-10.6%	5.2%
CCn1c(SCC#N)nc2c(c1=O)C1(CCCC1)Cc1ccccc1-2	?	-10.9%	7.8%	18.1%[9.22 µM]	-17.8%	-0.2%
O=C(COC(=O)C1(c2ccccc2F)CCCC1)Nc1ncc(C(F)(F)F)cc1Cl	-109.0*	-8.5%	23.3%	-2.1%	/	?
Cc1cc(=O)[nH]c(N/N=C/c2sccc2C)n1	-9.4	39.8µM*	-2.1%	-10.1%	-13.6%[10 µM]	3.3%
Cn1c(CNC(=O)c2ccccc2F)nnc1SCc1ccc(Cl)cc1	/	/	16.8%	8.4%	?	-7.9%
CCN(CC)c1ccc(SS(=O)(=O)O)cc1	-0.1	8.91µM*	-30.0%	28.6%	13.2%	12.6µM*
CC(=O)NCCc1c[nH]c2ccc(O)cc12	/	11.2µM*!	-9.3%	/	-43.5%	-4.9%
O=C(O)c1cc2cc(Cl)ccc2[nH]1	/	-16.4%	?	/	/	4.2%
O=C(O)c1ccc(S(=O)(=O)N[C@H](Cc2ccccc2)C(=O)O)cc1	/	/	-11.8%	/	/	/
CC1=C(C(=O)c2ccccc2)C(c2ccc(OC(F)F)cc2)NC(=S)N1 (configuration not stated)	/	/	-8.7%	-24.5%	-40.7%	1.12µM*
O=C(Oc1cccnc1)c1cccc(Cl)c1	44.5	-24.8%	-5.4%	-7.0%	-5.0%	?
O=C1C=C[C@@H](O)[C@H]2[C@@H]3C(=O)N(Cc4ccc5c(c4)OCO5)C(=O)[C@@H]3CC[C@H]12	/	/	20.4%[13.1 µM]	/	3.0%[10 µM]	-8.3%[13.5 µM]
O=C(NNS(=O)(=O)c1ccccc1)c1cc2cc3ccccc3nc2s1	-106.3*	?	-2.8%	5.8%	-19.1%	8.3%
Cc1cc(C)nc(N(C#N)CN2C(=O)c3ccccc3C2=O)n1	-3.8	?	4.5%	-3.9%	-1.8%	25.1µM*
